Measured values published in PubChem BioAssay (NCI).
The panel holds about 79,000 compounds, 15% with a hit somewhere; the sample as a whole holds those more often. Active and inactive are the calls of the source. Cut-off read from the data, not from the text of the source: active = growth inhibition above about 70%; inactive = the rest.

Key:
[1] = NCI Yeast Anticancer Drug Screen. Data for the rad52 strain (AID 147);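 note: 0% = growth of vehicle-treated control cultures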; conditions: S. cerevisiae rad52 mutant growth inhibition, stronger effect = higher value
Summary of the method: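 Measured: yeast growth inhibition. System: strain with a defined DNA damage repair alteration. Reference: vehicle-treated control cultures.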

[2] = NCI Yeast Anticancer Drug Screen. Data for the rad50EPP+ strain (AID 151);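 note: 0% = growth of vehicle-treated control cultures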; conditions: S. cerevisiae rad50 mutant strain, stronger effect = higher value
Summary of the method: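 One strain with a rad50 alteration (rad50EPP+) was compound-treated, its growth then compared to that of vehicle controls.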

[3] = NCI Yeast Anticancer Drug Screen. Data for the mgt1 strain (AID 153); conditions: S. cerevisiae mgt1 mutant growth inhibition, stronger effect = higher value
Summary of the method: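 After exposure of the mgt1 yeast mutant to compound, growth was measured and reported as inhibition compared with vehicle controls.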

[4] = NCI Yeast Anticancer Drug Screen. Data for the rad50 strain (AID 155);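 note: 0% = growth of vehicle-only cultures of the same strain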; conditions: S. cerevisiae rad50 strain growth inhibition, stronger effect = higher value
Summary of the method: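 Vehicle-treated cultures provide the reference for the growth inhibition reported for compound-exposed, repair-deficient yeast.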

[5] = NCI Yeast Anticancer Drug Screen. Data for the mec2-1 strain (AID 157); conditions: S. cerevisiae mec2-1 strain, stronger effect = higher value
Summary of the method: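 Test agents were screened against the mec2-1 yeast strain, with defined DNA repair or cell cycle alteration. Growth was scored as inhibition against vehicle-only controls.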

[6] = NCI Yeast Anticancer Drug Screen. Data for the rad14 strain (AID 159);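 note: 0% = growth of vehicle-treated control cultures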; conditions: S. cerevisiae rad14 strain growth inhibition, stronger effect = higher value
Summary of the method: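 Inhibition of growth is reported for a repair-deficient yeast mutant following compound treatment, calculated relative to cultures that received vehicle.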

[7] = NCI Yeast Anticancer Drug Screen. Data for the sgs1 mgt1 strain (AID 161);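 note: 0% = growth of cultures given vehicle only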; conditions: S. cerevisiae sgs1 mgt1 strain, stronger effect = higher value
Summary of the method: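 Inhibition of yeast growth, normalised to vehicle-treated controls, is reported for a strain bearing genetic alterations in DNA damage repair.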

[8] = NCI Yeast Anticancer Drug Screen. Data for the CLN2oe strain (AID 163);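 note: 0% = growth of vehicle-only control cultures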; conditions: S. cerevisiae CLN2oe strain, stronger effect = higher value
Summary of the method: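 Here, growth inhibition in a cell-cycle-altered yeast strain after compound exposure was quantified against vehicle control growth.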

[9] = NCI Yeast Anticancer Drug Screen. Data for the cln2 rad14 strain (AID 165);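 note: 0% = growth equal to vehicle treated cultures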; conditions: S. cerevisiae cln2 rad14 strain, stronger effect = higher value
Summary of the method: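 Growth of compound-exposed yeast (cln2 rad14 genotype) measured and expressed as inhibition relative to vehicle.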

[10] = NCI Yeast Anticancer Drug Screen. Data for the bub3 strain (AID 167); conditions: S. cerevisiae bub3 mutant strain, stronger effect = higher value
Summary of the method: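 Mutant yeast screening strain plus compound; vehicle-treated cultures serve as the 0% inhibition reference.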

[11] = NCI Yeast Anticancer Drug Screen. Data for the wt2 strain (AID 169); conditions: S. cerevisiae wt2 strain growth inhibition, stronger effect = higher value
Summary of the method: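 Genetically defined yeast strains from a DNA-repair/cell-cycle panel were used. Compound-exposed yeast growth was measured, and the inhibition was calculated relative to vehicle treatment.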

[12] = NCI Yeast Anticancer Drug Screen. Data for the mlh1 strain (AID 171);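 note: 0% = growth of vehicle-treated control cultures of the same strain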; conditions: S. cerevisiae mlh1 strain growth inhibition, stronger effect = higher value
Summary of the method: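 Here the genetically defined yeast mutant is grown with each compound, and the extent to which its growth falls below that of vehicle-exposed cells is reported.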

[13] = NCI Yeast Anticancer Drug Screen. Data for the mlh1 rad18 strain (AID 175); conditions: S. cerevisiae mlh1 rad18 strain growth inhibition, stronger effect = higher value
Summary of the method: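 In this whole-cell yeast screen, a strain with altered DNA damage repair is challenged with compound, and its growth is measured against matched vehicle-treated controls.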

[14] = NCI Yeast Anticancer Drug Screen. Data for the rad18 strain (AID 177); conditions: S. cerevisiae rad18 mutant growth inhibition, stronger effect = higher value
Summary of the method: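 Screen uses a yeast strain with a defined lesion in DNA damage repair; compound effect is read as loss of growth compared to untreated vehicle cultures.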

[15] = at 5.0 µM (retest, dose inferred, filed as 0.5)
[16] = at 50.0 µM (retest, dose inferred, filed as 5.0)

Measured: growth inhibition

O=C(CCCN1CCC(O)(c2ccc(Cl)cc2)CC1)c1ccc(F)cc1
inactive: [1]; at 1.2 µM 13% | [1]; at 3.7 µM 6% | [1]; at 11.0 µM 27% | [1]; at 33.0 µM 31% | [1]; at 100.0 µM 38% | [2]; at 1.2 µM -3% | [2]; at 3.7 µM -4% | [2]; at 11.0 µM -6% | [2]; at 33.0 µM -6% | [2]; at 100.0 µM 0% | [3]; at 1.2 µM 17% | [3]; at 3.7 µM 30% | [3]; at 11.0 µM 40% | [3]; at 33.0 µM 58% | [3]; at 100.0 µM 65% | [4]; at 1.2 µM 24% | [4]; at 3.7 µM -8% | [4]; [15] 58% | [4]; at 11.0 µM 69% | [4]; at 33.0 µM 64% | [4]; at 100.0 µM 69% | [5]; at 1.2 µM 19% | [5]; at 3.7 µM 19% | [5]; [15] 33% | [5]; at 11.0 µM 29% | [5]; at 33.0 µM 36% | [5]; at 100.0 µM 41% | [6]; at 1.2 µM 50% | [6]; at 3.7 µM 69% | [7]; [15] 60% | [8]; at 1.2 µM 27% | [8]; at 3.7 µM 31% | [8]; at 11.0 µM 37% | [8]; at 33.0 µM 44% | [8]; at 100.0 µM 49% | [9]; [15] 43% | [10]; at 1.2 µM 38% | [10]; at 3.7 µM 41% | [10]; [15] 48% | [10]; at 11.0 µM 39% | [10]; at 33.0 µM 51% | [10]; at 50.0 µM 66.2% | [10]; at 100.0 µM 59% | [11]; at 1.2 µM 0% | [11]; at 3.7 µM 21% | [11]; at 11.0 µM 18% | [11]; at 33.0 µM 24% | [11]; at 100.0 µM 24% | [12]; at 1.2 µM 11% | [12]; at 3.7 µM 16% | [12]; at 11.0 µM 27% | [12]; at 33.0 µM 34% | [12]; at 100.0 µM 44% | [13]; [15] 35% | [13]; at 50.0 µM 66% | [14]; at 1.2 µM 37% | [14]; at 3.7 µM 37% | [14]; at 11.0 µM 44% | [14]; at 33.0 µM 58% | [14]; at 100.0 µM 64%
active: [4]; [16] 99% | [4]; at 50.0 µM 82.8% | [5]; [16] 100% | [5]; at 50.0 µM 77.7% | [6]; at 11.0 µM 78% | [6]; at 33.0 µM 83% | [6]; at 100.0 µM 86% | [7]; [16] 100% | [7]; at 50.0 µM 91.4% | [9]; [16] 99% | [9]; at 50.0 µM 70.8% | [10]; [16] 99% | [13]; [16] 99%
